Laboratory results reported in PubChem BioAssay (NCI).
This is part of a sample that, as a whole, favours compounds with a hit. Of some 79,000 tested, about 15% had one in any assay. Cut-off read from the data, not from the text of the source: active = growth inhibition above about 70%; inactive = the rest.

Columns and labels:
[1] = NCI Yeast Anticancer Drug Screen. Data for the rad50 strain (AID 155);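 note: 0% = growth of vehicle-only cultures of the same strain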; conditions: S. cerevisiae rad50 strain growth inhibition; at 50.0 µM; active compounds read high
Procedure, shortened: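 Vehicle-treated cultures provide the reference for the growth inhibition reported for compound-exposed, repair-deficient yeast.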

[2] = NCI Yeast Anticancer Drug Screen. Data for the mec2-1 strain (AID 157); conditions: S. cerevisiae mec2-1 strain, at 50.0 µM, active compounds read high
Procedure, shortened: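 mec2-1 yeast strain, carrying an alteration in DNA damage repair or cell cycle control, was exposed to compounds; growth inhibition was measured relative to vehicle-treated controls.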

[3] = NCI Yeast Anticancer Drug Screen. Data for the sgs1 mgt1 strain (AID 161);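 note: 0% = growth of cultures given vehicle only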; conditions: S. cerevisiae sgs1 mgt1 strain, at 50.0 µM, active compounds read high
Procedure, shortened: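 Growth of a repair-deficient yeast mutant was monitored after compound treatment and expressed as inhibition relative to vehicle-treated cultures.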

[4] = NCI Yeast Anticancer Drug Screen. Data for the cln2 rad14 strain (AID 165);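 note: 0% = growth equal to vehicle treated cultures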; conditions: S. cerevisiae cln2 rad14 strain, at 50.0 µM, active compounds read high
Procedure, shortened: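 Yeast carrying cln2 and rad14 alterations (cell cycle control and DNA damage repair) were exposed to compounds. Growth inhibition was measured against vehicle-treated controls.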

[5] = NCI Yeast Anticancer Drug Screen. Data for the bub3 strain (AID 167); conditions: S. cerevisiae bub3 mutant strain, at 50.0 µM, active compounds read high
Procedure, shortened: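 Mutant yeast screening strain plus compound; vehicle-treated cultures serve as the 0% inhibition reference.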

[6] = NCI Yeast Anticancer Drug Screen. Data for the mlh1 rad18 strain (AID 175); conditions: S. cerevisiae mlh1 rad18 strain growth inhibition; at 50.0 µM; active compounds read high
Procedure, shortened: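 Growth inhibition of the yeast strain was measured after compound exposure and expressed relative to vehicle-treated controls. The strain carries defined defects in DNA damage repair.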

Measured: growth inhibition

CC1(O)C(O)C(O)C1(O)CO (stereo not drawn) (tested in a mixture with another compound)
inactive: [1] 6.55% | [2] -3.35% | [3] 9.9% | [4] -1.85% | [5] -2.4% | [6] -4.9%

COCCNC(=O)C1C(=O)C(=O)N(CCOC)C1=O (stereo not drawn)
inactive: [1] -17.8% | [2] -7.65% | [3] -17.2% | [4] -4.25% | [5] -19.6% | [6] -3.5%

CC(C)N(C(=O)C12C3C4C5C3C1(C(=O)N(C(C)C)C(C)C)C5(C#N)C42)C(C)C (stereo not drawn)
inactive: [1] 22.6% | [2] 3.65% | [3] 5.6% | [4] 13.7% | [5] 13.4% | [6] 4.2%

CC(Oc1cc2oc(=O)cc(-c3ccccc3)c2cc1Cl)C(=O)O (stereo not drawn)
inactive: [1] -13.6% | [2] 9.45% | [3] 7.05% | [4] 14.7% | [5] -9.35% | [6] -7.1%

Cc1ccc2ccccc2c1CSc1nc(N)nc2c1ncn2CC(C)C
inactive: [1] 37% | [2] 23.6% | [3] 30.7% | [4] 25.6% | [5] 12.9% | [6] 46.5%

OC(c1cc(C2CCCCC2)nc2ccccc12)C1CCCCN1 (stereo not drawn)
inactive: [1] -13.1% | [2] -0.85% | [3] 8.85% | [4] 2.6% | [5] -5.7% | [6] -12.7%

CN(/N=C/C=N/N(C)C1=NCCN1)C1=NCCN1
inactive: [1] 4.35% | [2] -5.75% | [3] 0.15% | [4] 8.05% | [5] 0.25% | [6] -9.65%

CCCCCCCCCCCCCCCCCC(=O)N/N=C/c1cc(OC)ccc1OC
inactive: [1] 1.55% | [2] 0.05% | [3] -0.05% | [4] -25.2% | [5] -0.6% | [6] -28.9%

CCCCCO[Si](OCCCCC)(OCCCCC)OCCCCC
inactive: [1] 3.8% | [2] -9.3% | [3] 29.4% | [4] -4.4% | [5] 1.55% | [6] 10.9%

O=S(=O)(c1cccc(C(F)(F)F)c1)N(CCCCN(S(=O)(=O)c1cccc(C(F)(F)F)c1)S(=O)(=O)c1cccc(C(F)(F)F)c1)S(=O)(=O)c1cccc(C(F)(F)F)c1
inactive: [1] -13.8% | [2] -11.6% | [3] -20.7% | [4] -20.2% | [5] -19.2% | [6] -6.6%

COc1ccc2ccccc2c1C(Cc1ccccc1)NCCO (stereo not drawn)
inactive: [1] -17.2% | [2] -20.4% | [3] -2.3% | [4] -4.95% | [5] -0.55% | [6] -2.75%

NC(N)=N/N=C(/c1nc2ccc([N+](=O)[O-])cc2[nH]c1=O)C(O)c1ccco1 (stereo not drawn)
inactive: [1] 10.1% | [2] -25% | [3] 0.25% | [4] 5.95% | [5] -15.3% | [6] 1.7%

CC1NC(C)SC(C)S1 (stereo not drawn)
inactive: [1] -9.15% | [2] -23.6% | [3] 0.15% | [4] -16.1% | [5] -0.7% | [6] 36.8%

CSc1nc(NC2OCC(OC(C)=O)C(OC(C)=O)C2OC(C)=O)c(N=C(C)C(C)=O)c(=O)[nH]1 (stereo not drawn)
inactive: [1] -3.9% | [2] 17.7% | [3] 15.2% | [4] 4.95% | [5] 3.05% | [6] 12.8%

O=C(O)C1CC(Br)C(Br)CC1C(=O)Nc1cccc2ccccc12 (stereo not drawn)
inactive: [1] 11.8% | [2] 6.45% | [3] 2.85% | [4] -39.3% | [5] 1.3% | [6] 32.1%

CC(=O)c1ccccc1NS(=O)(=O)c1ccc2nc(C)n(NS(=O)(=O)c3ccccc3C(C)=O)c(=O)c2c1
inactive: [1] 43.5% | [2] 19.6% | [3] -5.25% | [4] 7.2% | [5] 4.55% | [6] 28.6%

CCc1nc(N)nc(N)c1-c1ccc(NC(C)c2ccccc2)c([N+](=O)[O-])c1 (stereo not drawn)
inactive: [1] 13.6% | [2] -8.4% | [3] 14.5% | [4] -1.1% | [5] 9.1% | [6] -7.6%

CC(=O)O[C@]1(C(C)=O)CC[C@H]2[C@@H]3C[C@H](C)C4=CC(=O)C=C[C@]4(C)[C@@]3(F)[C@@H](O)C[C@@]21C
inactive: [1] 3.25% | [2] -35.4% | [3] -10.9% | [4] -15.4% | [5] -16.9% | [6] 20.8%

C/C(=N\NC(=O)CC(=O)N(C(=O)c1ccccc1Cl)c1ccc(C)cc1)c1ccc(Cl)cc1
inactive: [1] -0.5% | [2] -8.95% | [3] -25.4% | [4] -15.8% | [5] -4.25% | [6] -6.1%

Cc1cc(C(C)C)c(C)cc1C(C)C
inactive: [1] -18.9% | [2] -4.25% | [3] -14.4% | [4] -7% | [5] -6.2% | [6] -4.15%

COc1ccc(CC(=O)NC(N)=O)cc1
inactive: [1] -6.35% | [2] 2.7% | [3] -12.3% | [4] -9.4% | [5] -6.1% | [6] 5.15%

CCOCCOCCOC(C)Oc1ccc(Cl)cc1 (stereo not drawn)
inactive: [1] 4.05% | [2] 8.4% | [3] -9.05% | [4] 10.7% | [5] 6.15% | [6] 9.55%

COC1c2ccccc2C(C)(C)c2nc3ccccc3cc21 (stereo not drawn)
inactive: [1] -1.05% | [2] -10% | [3] -4.6% | [4] -38% | [5] 1.6% | [6] -3.1%

S=C(Nc1ccccc1)N1CCN(c2ccccc2Cl)CC1
inactive: [1] 10.7% | [2] -1.65% | [3] 8.25% | [4] -33.9% | [5] -2.15% | [6] 13.1%

Nc1c(-c2ncc[nH]2)ncn1CC(O)C(O)C(O)CO (stereo not drawn)
inactive: [1] 7.5% | [2] 19.6% | [3] 12.3% | [4] 22.9% | [5] 3.2% | [6] 17.9%

CC(C)(C)c1ccc2c(c1)C(C)(C)CCC2(C)C
inactive: [1] 12.8% | [2] 0.8% | [3] 3.05% | [4] -52.6% | [5] 8.3% | [6] 19.2%

O=C(O)C/C=C/CC(=O)O
inactive: [1] -2.25% | [2] -13.5% | [3] -2.7% | [4] 4.45% | [5] 15.4% | [6] -3.15%

COC(=O)C(C)CC(C)C(=O)OC (stereo not drawn)
inactive: [1] 19.6% | [2] -15.8% | [3] 17.6% | [4] 12.7% | [5] -2.95% | [6] 16.4%

CCn1c2ccccc2c2ccc(N=Cc3ccc4ccccc4c3)cc21
inactive: [1] 5.65% | [2] -2.3% | [3] -7.3% | [4] -14% | [5] 14.3% | [6] 1.3%

O=C(N=C1[Se]C(=Nc2ccccc2)C(=Nc2ccccc2)N1c1ccc(Cl)cc1)c1ccccc1
inactive: [1] -13.8% | [2] -10.4% | [3] -27.1% | [4] -22.9% | [5] -9.25% | [6] -21.4%

O=c1c2cccnc2cc(-c2ccccc2)n1CCO
inactive: [1] -27.5% | [2] -12.3% | [3] -16.2% | [4] 4.55% | [5] 3.3% | [6] -4.15%

O=[N+]([O-])c1ccc(CN2CCC(C(=S)Nc3ccccc3)=C2c2ccccc2)cc1
inactive: [1] 9.6% | [2] 0.3% | [3] 8.8% | [4] 9.05% | [5] -1.2% | [6] 12.4%

CCC(C)(NC(N)=O)c1ccccc1 (stereo not drawn)
inactive: [1] -6.9% | [2] 10.4% | [3] -12.1% | [4] -7.5% | [5] -12.9% | [6] -7.35%

CC1(C)C2CCC1(C)C(NC(=O)COCCOCC(N)=O)C2 (stereo not drawn)
inactive: [1] -45% | [2] -53.1% | [3] -52.6% | [4] -2.55% | [5] -54.9% | [6] -67.3%

CC(C)C(=O)OC1c2cc(OCCN(C)C)ccc2CC1C (stereo not drawn)
inactive: [1] -11% | [2] -6.75% | [3] -8.3% | [4] -27.9% | [5] -5.95% | [6] -33.9%

N#Cc1c(O)c(-c2ccccc2)c(=O)n2c1[nH]c1ccccc12
inactive: [1] -11.7% | [2] -9.9% | [3] -13.6% | [4] 14.9% | [5] 2.6% | [6] -12.3%

CCC(CC)C(=O)OCCCc1ccccc1
inactive: [1] 3.95% | [2] -0.05% | [3] 10.4% | [4] -7.4% | [5] 11.9% | [6] 4.4%

COc1ccccc1NC(=O)Cc1nc(=O)[nH]c(=O)[nH]1
inactive: [1] -13.3% | [2] -37.7% | [3] 3.5% | [4] -0.35% | [5] -4.95% | [6] -9.55%
